{"source": "the supplement of paper PMC8728848", "assay_in_all_cases": "glycan array binding signal (z-score within array); higher = stronger binding", "conditions_in_all_cases": "glycan notation: IUPAC condensed, linker removed", "key": {"[1]": {"target": "GlcNAc(b1-3)Gal(b1-4)GlcNAc(b1-3)Gal(b1-4)GlcNAc(b1-2)[GlcNAc(b1-3)Gal(b1-4)GlcNAc(b1-3)Gal(b1-4)GlcNAc(b1-6)]Man(a1-6)[GlcNAc(b1-3)Gal(b1-4)GlcNAc(b1-3)Gal(b1-4)GlcNAc(b1-2)Man(a1-3)]Man(b1-4)GlcNAc(b1-4)[Fuc(a1-6)]GlcNAc", "procedure,_shortened": "(§1)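 Glycan array binding is given as a within-array Z-score, which can be read as non-binding when negative. The arrays, 3228 of them, came from the Consortium for Functional Glycomics database and were retained only where the protein sequence was available. Z-scores were averaged across arrays of the same protein sequence at different concentrations or buffers and across linkers.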"}, "[2]": {"target": "GlcNAc(b1-3)Gal(b1-4)GlcNAc(b1-3)Gal(b1-4)GlcNAc(b1-3)Gal(b1-4)GlcNAc(b1-2)Man(a1-3)[GlcNAc(b1-3)Gal(b1-4)GlcNAc(b1-3)Gal(b1-4)GlcNAc(b1-3)Gal(b1-4)GlcNAc(b1-2)Man(a1-6)]Man(b1-4)GlcNAc(b1-4)GlcNAc", "procedure,_shortened": "as §1"}, "[3]": {"target": "GlcNAc(b1-3)Gal(b1-4)GlcNAc(b1-3)Gal(b1-4)GlcNAc(b1-3)Gal(b1-4)GlcNAc(b1-2)[GlcNAc(b1-3)Gal(b1-4)GlcNAc(b1-3)Gal(b1-4)GlcNAc(b1-3)Gal(b1-4)GlcNAc(b1-6)]Man(a1-6)[GlcNAc(b1-3)Gal(b1-4)GlcNAc(b1-3)Gal(b1-4)GlcNAc(b1-3)Gal(b1-4)GlcNAc(b1-2)Man(a1-3)]Man(b1-4)GlcNAc(b1-4)[Fuc(a1-6)]GlcNAc", "procedure,_shortened": "as §1"}, "[4]": {"target": "GlcNAc(b1-3)Gal(b1-4)GlcNAc(b1-3)Gal(b1-4)GlcNAc(b1-3)Gal(b1-4)GlcNAc(b1-3)Gal(b1-4)GlcNAc(b1-2)[GlcNAc(b1-3)Gal(b1-4)GlcNAc(b1-3)Gal(b1-4)GlcNAc(b1-3)Gal(b1-4)GlcNAc(b1-3)Gal(b1-4)GlcNAc(b1-6)]Man(a1-6)[GlcNAc(b1-3)Gal(b1-4)GlcNAc(b1-3)Gal(b1-4)GlcNAc(b1-3)Gal(b1-4)GlcNAc(b1-3)Gal(b1-4)GlcNAc(b1-2)Man(a1-3)]Man(b1-4)GlcNAc(b1-4)[Fuc(a1-6)]GlcNAc", "procedure,_shortened": "as §1"}, "[5]": {"target": "GlcNAc(b1-3)Gal(b1-4)GlcNAc(b1-3)Gal(b1-4)GlcNAc(b1-3)GalNAc", "procedure,_shortened": "as §1"}, "[6]": {"target": "GlcNAc(b1-3)Gal(b1-4)GlcNAc(b1-6)[GlcNAc(b1-3)Gal(b1-3)]GalNAc", "procedure,_shortened": "as §1"}, "[7]": {"target": "GlcNAc(b1-4)GlcNAc(b1-4)GlcNAc(b1-4)GlcNAc(b1-4)GlcNAc", "procedure,_shortened": "as §1"}, "[8]": {"target": "GlcNAc6S(b1-3)Gal(b1-4)GlcNAc", "procedure,_shortened": "as §1"}, "[9]": {"target": "Man(a1-2)Man(a1-2)Man(a1-6)[Man(a1-3)]Man", "procedure,_shortened": "as §1"}, "[10]": {"target": "Man(b1-4)GlcNAc", "procedure,_shortened": "as §1"}, "[11]": {"target": "Neu5Ac(a2-3)Gal(b1-3)GalNAc(b1-4)[Neu5Ac(a2-3)]Gal(b1-4)Glc", "procedure,_shortened": "as §1"}, "[12]": {"target": "Neu5Ac(a2-3)Gal(b1-3)[GlcNAc(b1-6)]GalNAc", "procedure,_shortened": "as §1"}, "[13]": {"target": "Neu5Ac(a2-3)Gal(b1-3)[Neu5Ac(a2-6)]GalNAc", "procedure,_shortened": "as §1"}, "[14]": {"target": "Neu5Ac(a2-3)Gal(b1-3)]Neu5Ac(a2-3)Gal(b1-4)]GlcNAc", "procedure,_shortened": "as §1"}, "[15]": {"target": "Neu5Ac(a2-3)Gal(b1-4)GlcNAc(b1-2)Man", "procedure,_shortened": "as §1"}, "[16]": {"target": "Neu5Ac(a2-3)Gal(b1-4)GlcNAc(b1-2)Man(a1-3)[Neu5Ac(a2-3)Gal(b1-4)GlcNAc(b1-2)Man(a1-6)]Man(b1-4)GlcNAc(b1-4)[Fuc(a1-6)]GlcNAc", "procedure,_shortened": "as §1"}, "[17]": {"target": "Neu5Ac(a2-3)Gal(b1-4)GlcNAc(b1-2)Man(a1-3)[Neu5Ac(a2-6)Gal(b1-4)GlcNAc(b1-2)Man(a1-6)]Man(b1-4)GlcNAc(b1-4)GlcNAc", "procedure,_shortened": "as §1"}, "[18]": {"target": "Neu5Ac(a2-3)Gal(b1-4)GlcNAc(b1-2)[Neu5Ac(a2-3)Gal(b1-4)GlcNAc(b1-6)]Man(a1-6)[Neu5Ac(a2-3)Gal(b1-4)GlcNAc(b1-2)Man(a1-3)][GlcNAc(b1-4)]Man(b1-4)GlcNAc(b1-4)GlcNAc", "procedure,_shortened": "as §1"}, "[19]": {"target": "Neu5Ac(a2-3)Gal(b1-4)GlcNAc(b1-3)Gal(b1-4)[Fuc(a1-3)]GlcNAc", "procedure,_shortened": "as §1"}, "[20]": {"target": "Neu5Ac(a2-6)Gal", "procedure,_shortened": "as §1"}, "[21]": {"target": "Neu5Ac(a2-6)Gal(b1-4)GlcNAc(b1-2)Man(a1-3)[Gal(b1-4)GlcNAc(b1-2)Man(a1-6)]Man(b1-4)GlcNAc(b1-4)GlcNAc", "procedure,_shortened": "as §1"}, "[22]": {"target": "Neu5Ac(a2-6)Gal(b1-4)GlcNAc(b1-3)Gal(b1-4)[Fuc(a1-3)]GlcNAc(b1-3)Gal(b1-4)[Fuc(a1-3)]GlcNAc", "procedure,_shortened": "as §1"}, "[23]": {"target": "Neu5Ac(a2-6)Gal(b1-4)GlcNAc6S", "procedure,_shortened": "as §1"}, "[24]": {"target": "Neu5Ac(a2-8)Neu5Ac(a2-3)Gal(b1-3)GalNAc(b1-4)[Neu5Ac(a2-3)]Gal(b1-4)Glc", "procedure,_shortened": "as §1"}}, "note": "The sample as a whole holds a higher share of the strongest signals than the screen did.", "data": [{"binder": "Pwp4 (Candida glabrata) (protein) MGSSHHHHHHSSGLVPRGSHMASVGNPITVSNVCSFPKNWHRTAGFRALTARLGIGIQSDSYKELLNYPGTFQLTTQQSSTTKPNFQISGLVGNIYGLTIVPSYLLVELTGYFVPPVSGEYTFSLEGSDDAAIIFIANPSTFKCGHVEDWPTAYDNDVTVTESIHATRTIYMIEGVAYPIRIAYYNGLSLGKLQASFTDPEGVKRVDWNGYIWRYDSCDTCSYV", "values": [{"measurement": "glycan array binding signal (z-score)", "setting": "[1]", "result": 4.62}, {"measurement": "glycan array binding signal (z-score)", "setting": "[2]", "result": 1.16}, {"measurement": "glycan array binding signal (z-score)", "setting": "[3]", "result": 5.36}, {"measurement": "glycan array binding signal (z-score)", "setting": "[4]", "result": 4.3}, {"measurement": "glycan array binding signal (z-score)", "setting": "[5]", "result": -0.617}, {"measurement": "glycan array binding signal (z-score)", "setting": "[6]", "result": -0.359}, {"measurement": "glycan array binding signal (z-score)", "setting": "[7]", "result": -0.442}, {"measurement": "glycan array binding signal (z-score)", "setting": "[8]", "result": -0.195}, {"measurement": "glycan array binding signal (z-score)", "setting": "[9]", "result": -0.597}, {"measurement": "glycan array binding signal (z-score)", "setting": "[10]", "result": -0.403}, {"measurement": "glycan array binding signal (z-score)", "setting": "[11]", "result": -0.275}, {"measurement": "glycan array binding signal (z-score)", "setting": "[12]", "result": 3.89}, {"measurement": "glycan array binding signal (z-score)", "setting": "[13]", "result": -0.221}, {"measurement": "glycan array binding signal (z-score)", "setting": "[14]", "result": -0.455}, {"measurement": "glycan array binding signal (z-score)", "setting": "[15]", "result": -0.174}, {"measurement": "glycan array binding signal (z-score)", "setting": "[16]", "result": 1.34}, {"measurement": "glycan array binding signal (z-score)", "setting": "[17]", "result": 0.37}, {"measurement": "glycan array binding signal (z-score)", "setting": "[18]", "result": 9.42}, {"measurement": "glycan array binding signal (z-score)", "setting": "[19]", "result": -0.414}, {"measurement": "glycan array binding signal (z-score)", "setting": "[20]", "result": 0.575}, {"measurement": "glycan array binding signal (z-score)", "setting": "[21]", "result": 1.01}, {"measurement": "glycan array binding signal (z-score)", "setting": "[22]", "result": -0.388}, {"measurement": "glycan array binding signal (z-score)", "setting": "[23]", "result": -0.336}, {"measurement": "glycan array binding signal (z-score)", "setting": "[24]", "result": -0.601}]}]}
